In PubChem BioAssay AID2202241 (National Center for Advancing Translational Sciences (NCATS), 2025):
The source made the active and inactive calls. The rule behind the calls is not given here. Square brackets hold non-standard residues; d marks the D form. Peptide text beside a SMILES is read from it. * marks the point of attachment. Dolaproine = CO[C@@H]([C@@H]1CCCN1)[C@@H](C)C(=O)O; Dil = CC[C@H](C)[C@H](NC)[C@@H](CC(=O)O)OC; NMe2Val = CC(C)[C@@H](C(=O)*)N(C)C; X1 = C[C@@H](N*)[C@@H](O)c1ccccc1; NMeV = CN[C@H](C(=O)O)C(C)C

Assay: Identification of antibody-drug conjugate (ADC) payloads which are substrates of ATP-binding cassette drug efflux transporters: cell line panel data
Conditions: 99 cancer cell line panel, CellTiter-Glo viability, 48 h; hits give low values
From the text: Antibody-drug conjugates (ADCs) feature an antibody recognizing a specific protein joined to a potent toxic payload. Numerous antibody-drug conjugates have received FDA approval; however, clinical resistance arises. Resistance mechanisms include decreased expression or mutation of the antibody target, impaired payload release, or increased expression of ATP-binding cassette (ABC) efflux transporters associated with multidrug resistance. We therefore sought to characterize the activity of ADC payloads across a broad set of cancer cell lines. We performed a high-throughput screen with 27 common ADC payloads against a panel of 99 cell lines to assess sensitivity to various payloads. Duocarmycin DM and PNU-159682 were exquisitely toxic across the panel of cancer cell lines of varying origins. These findings highlight the potentially broad applicability of Duocarmycin DM and PNU-159682 as ADC payloads in future ADC development.
Compounds were sourced from Levena Biopharma (San Diego, CA), Selleck Chem (Houston, TX), ChemieTek (Indianapolis, IN), or Microsource Discovery Systems (Gaylordsville, CT). Cell line sources and culture conditions were as follows: CAL-27 (ATCC: CRL-2095) and Hs 766T (ATCC: HTB-134) were grown in DMEM media +10% FBS. RKO (ATCC: CRL-2577), A-427 (ATCC: […]), BT-20 (ATCC: HTB-19), Detroit562 (ATCC: CCL-138), HARA-B (Cytion: 300465), PA-1 (ATCC: CRL-1572), TCCSUP (ATCC: […]), UM-UC-3 (ATCC: CRL-1749), and WI-38 (ATCC: CCL-75) were grown in EMEM media +10% FBS. AGS (ATCC: CRL-1739) was grown in F12K media +10% FBS. JJN-3 (DSMZ: ACC 541) was grown in IMDM media +20% FBS. 769-P (ATCC: CRL-1933), 786-O (ATCC: CRL-1932), A-375 (ATCC: CRL-1619), A-431 (ATCC: CRL-1555), A-549 (ATCC: CCL-185), A2780 (Cytion: 300491), ACHN (ATCC: CRL-1611), BT-474 (ATCC: HTB-20), BT-549 (ATCC: HTB-122), CCRF-CEM (ATCC: CCL-119), Daudi (ATCC: CCL-213), HaCaT (Cytion: 300493), HCC38 (ATCC: CRL-2314), HCC827 (ATCC: CRL-2868), HCT15 (ATCC: CCL-225), HEL 92.1.7 (ATCC: TIB-180), Hs 352.Sk (ATCC: CRL-7250), Hs578T (ATCC: HTB-126), HT-1080 (ATCC: CCL-121), HuCC-T1 (Riken Bioresource Center: RCB1960), HuP-T3 (DSMZ: ACC 259), HuP-T4 (DSMZ: ACC 223), IM-9 (ATCC: CCL-159), JJ012 (Gift: Karina Galoian (University of Miami)), JM-1 (ATCC: CRL-10423), K-562 (ATCC: CCL-243), Kasumi-3 (ATCC: CRL-2725), KMS-12-BM (DSMZ: ACC 551), LOUCY (ATCC: CRL-2629), LoVo (ATCC: CCL-229), MCF-7 (ATCC: HTB-22), MDA-MB-231 (ATCC: HTB-26), MDA-MB-436 (ATCC: HTB-130), MDA-MB-468 (ATCC: HTB-132), MIA PaCa-2 (ATCC: CRL-1420), MM1.R (ATCC: CRL-2975), MM1.S (ATCC: CRL-2974), NALM-6 (ATCC: CRL-3273), NCI-H1299 (ATCC: CRL-5803), NCI-H1355 (ATCC: CRL-5865), NCI-H1395 (ATCC: CRL-5868), NCI-H1437 (ATCC: CRL-5872), NCI-H2122 (ATCC: CRL-5985), NCI-H2170 (ATCC: CRL-5928), NCI-H226 (ATCC: CRL-5826), NCI-H23 (ATCC: CRL-5800), NCI-H322M (NIH: NCI-60), NCI-H460 (ATCC: HTB-177), NCI-H522 (ATCC: CRL-5810), NCI-H929 (ATCC: CRL-3580), NIH 3T3 (ATCC: CRL-1658), OCI-M2 (DSMZ: ACC 619), OPM-2 (DSMZ: ACCC 50), OVCAR-3 (ATCC: HTB-161), OVCAR-4 (Gift: Phil Lorenzi MD Anderson), OVCAR-8 (Gift: Phil Lorenzi MD Anderson), Panc 10.05 (ATCC: CRL-2547), PANC-1 (ATCC: CRL-1469), Pfeiffer (ATCC: CRL-2632), PL45 (ATCC: CRL-2558), PSN1 (ATCC: CRL-3211), Raji (ATCC: CCL-86), RD (Gift: Mari Yohe NCI), RPMI-8226 (ATCC: CRM-CCL-155), RS4;11 (ATCC: CRL-1873), SK-BR-3 (ATCC: HTB-30), SK-MEL-28 (ATCC: HTB-72), SMS-CTR (Gift: Mari Yohe NCI), SNU-16 (ATCC: CRL-5974), SU-DHL-8 (ATCC: CRL-2961), SU.86.86 (ATCC: CRL-1837), SW1990 (ATCC: CRL-2172), SW403 (ATCC: CCL-230), SW480 (ATCC: CCL-228), SW579 (ATCC: HTB-107), T-47D (ATCC: HTB-133), T24 (ATCC: HTB-4), and U-937 (ATCC: CRL-1593.2) were grown in RPMI +10% FBS. U266B1 (ATCC: TIB-196) were grown in RPMI +15% FBS. ME-1 (ATCC: HB-119), MOLM-13 (DSMZ: ACC 554), AMO1 (DSMZ: ACC 538), MOLP-8 (DSMZ: ACC 569), MV4-11 (ATCC: CRL-9591), PL-21 (DSMZ: ACC 536), and L-363 (DSMZ: ACC 49) were grown in RPMI +20% FBS. […]
With `CC[C@H](C)[C@@H]([C@@H](CC(=O)N1CCC[C@H]1[C@H](OC)[C@@H](C)C(=O)N[C@@H](Cc1ccccc1)C(=O)O)OC)N(C)C(=O)[C@@H](NC(=O)[C@H](C(C)C)N(C)C)C(C)C` (NMe2Val-V[Dil][Dolaproine]F-OH) the viability AUC was 932 (active). With `CC[C@H](C)[C@H](NC(=O)[C@H]1CCCCN1C)C(=O)N(C)[C@H](C[C@@H](OC(C)=O)c1nc(C(=O)O)cs1)C(C)C` the viability AUC was 982 (active). For `COc1cc2cc(c1Cl)N(C)C(=O)C[C@H](OC(=O)[C@H](C)N(C)C(=O)CCS)[C@]1(C)OC1[C@H](C)C1C[C@@](O)(NC(=O)O1)[C@H](OC)/C=C/C=C(\C)C2` (stereo partly specified), the viability AUC was 817 (active). For `COc1cc2cc(C(=O)N3C[C@@H](CCl)c4c3cc(O)c3ccccc43)[nH]c2c(OC)c1OC`, the viability AUC was 654 (active). With `COc1cc2cc(c1Cl)N(C)C(=O)C[C@H](OC(=O)C(C)C)[C@]1(C)O[C@H]1[C@H](C)[C@@H]1C[C@@](O)(NC(=O)O1)[C@H](OC)C=CC=C(C)C2` the viability AUC was 756 (active). In the case of `CC[C@H](C)[C@@H]([C@@H](CC(=O)N1CCC[C@H]1[C@H](OC)[C@@H](C)C(=O)N[C@H](C)[C@@H](O)c1ccccc1)OC)N(C)C(=O)[C@@H](NC(=O)[C@@H](NC)C(C)C)C(C)C` (H-[NMeV]V[Dil][Dolaproine]-X1), the viability AUC was 816 (active). With `CC[C@H](C)[C@@H]1NC(=O)CNC(=O)[C@H]2Cc3c([nH]c4cc(O)ccc34)S(=O)C[C@H](NC(=O)CNC1=O)C(=O)N[C@@H](CC(N)=O)C(=O)N1C[C@H](O)C[C@H]1C(=O)N[C@@H]([C@@H](C)[C@@H](O)CO)C(=O)N2` (stereo partly specified) the viability AUC was 992 (active). With `COc1cc2cc(c1Cl)N(C)C(=O)C[C@H](OC(=O)[C@H](C)N(C)C(=O)CCC(C)(C)S)[C@]1(C)OC1[C@H](C)C1C[C@@](O)(NC(=O)O1)[C@H](OC)/C=C/C=C(\C)C2` (stereo partly specified) the viability AUC was 777 (active). For `CC[C@H](C)[C@H](NC(=O)[C@H]1CCCCN1C)C(=O)N(C)[C@H](C[C@@H](OC(C)=O)c1nc(C(=O)N[C@@H](Cc2ccccc2)C[C@H](C)C(=O)O)cs1)C(C)C`, the viability AUC was 793 (active). With `COc1cccc2c1C(=O)c1c(O)c3c(c(O)c1C2=O)C[C@@](O)(C(=O)CO)CC3OC1CC(N2CCOC(OC)C2)C(O)C(C)O1` (stereo partly specified) the viability AUC was 666 (active). In the case of `CC[C@H](C)[C@@H]([C@@H](CC(=O)N1CCC[C@H]1[C@H](OC)[C@@H](C)C(=O)N[C@H](C)[C@@H](O)c1ccccc1)OC)N(C)C(=O)[C@@H](NC(=O)[C@H](C(C)C)N(C)C)C(C)C`, the viability AUC was 699 (active).
